Experimental data taken from ChEMBL document CHEMBL5724796, “Tm Shift (DSF) assay results for EUbOPEN Chemogenomics Library” (2024).
Non-standard residues stand in square brackets, D forms with d. Residues, ends and D or L forms follow the SMILES beside them. *: point of attachment. Benzoyl(4-tBu) = CC(C)(C)c1ccc(C(=O)*)cc1; Lys(Et2) = CCN(CC)CCCC[C@H](N)C(=O)O; Cbz = O=C(OCc1ccccc1)*; CH2Cl = ClC*; CH2F = FC*

target: Mitogen-activated protein kinase 1 (Homo sapiens) (UniProt P28482); details: Compound concentration 20.0 uM
Sequence (P28482 whole entry): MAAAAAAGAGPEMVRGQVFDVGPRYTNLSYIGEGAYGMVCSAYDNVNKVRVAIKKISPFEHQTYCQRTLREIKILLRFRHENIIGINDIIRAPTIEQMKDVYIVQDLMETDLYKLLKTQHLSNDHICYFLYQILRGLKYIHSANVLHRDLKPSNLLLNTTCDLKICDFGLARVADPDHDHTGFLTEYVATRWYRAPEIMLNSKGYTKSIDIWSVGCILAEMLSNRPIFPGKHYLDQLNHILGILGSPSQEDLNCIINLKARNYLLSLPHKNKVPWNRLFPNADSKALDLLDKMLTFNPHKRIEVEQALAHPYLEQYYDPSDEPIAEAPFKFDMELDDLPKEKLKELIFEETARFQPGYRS

Compared with `O=C(NCC1CCOCC1)c1n[nH]cc1NC(=O)c1c(F)cccc1F`, `CCN(c1cc(-c2ccc(CN3CCOCC3)cc2)cc(C(=O)NCc2c(C)cc(C)[nH]c2=O)c1C)C1CCOCC1` is lower in ΔTm: 0.1 °C for the first, -4.86 °C for the second.

Compared with `Oc1ccc(-c2c(-c3ccccc3)nn3c(C(F)(F)F)cc(C(F)(F)F)nc23)cc1`, `Cn1nc2c(=O)n(CC3(O)CCN(C(=O)C[C@H](c4ccccc4)C(F)(F)F)CC3)cnc2c1-c1ccc(CN)cc1` is higher in ΔTm: -0.2 °C for the first, 0.17 °C for the second.

Compared with `CNC(=O)O[C@H]1COc2ccc(N3CCN(C4COC4)CC3)cc2[C@@H]1NC(=O)c1ccc(F)cc1`, `CN1CC(=O)N2[C@H](c3ccc4c(c3)OCO4)c3[nH]c4ccccc4c3C[C@@H]2C1=O` is higher in ΔTm: -1.19 °C for the first, 0.16 °C for the second.

First: CN(CCCCCCNc1ccnc2cc(Cl)ccc12)CCCCCCNc1ccnc2cc(Cl)ccc12
Second: CC(C)(C)OC(=O)NCCCCCN(CCc1ccccc1)C(=O)n1cc(-c2ccc(OC(F)(F)F)cc2)nn1
The ΔTm of the first is lower: -0.51 °C for the first, 0.71 °C for the second.

Compared with `COc1cc(-c2cn(C)c(=O)c3cnccc23)cc(OC)c1CN(C)CC(=O)NCCOCCOCCNc1cccc2c1C(=O)N(C1CCC(=O)NC1=O)C2=O` (centres undefined), `CCCOc1cccc(Oc2cc3c(cc2NS(=O)(=O)c2cccc(C(=O)NCCOCCOCCOCC(=O)N[C@H](C(=O)N4C[C@H](O)C[C@H]4C(=O)NCc4ccc(-c5scnc5C)cc4)C(C)(C)C)c2)n(C)c(=O)n3C)c1` is higher in ΔTm: -0.38 °C for the first, 0 °C for the second.

Compared with `CC(C)c1c(-c2cnn(C(C)(C)C)c2)[nH]c2c(C#N)cnn2c1=O`, `CNC(=O)N1CCc2c(c(N3CCCc4cc(-c5cnn(C)c5)c(C(F)F)cc43)nn2C2CCOCC2)C1` is lower in ΔTm: 0.3 °C for the first, -0.36 °C for the second.

First: CS(=O)(=O)c1ccc(-c2nnc(C=Cc3nnc(-c4ccc(C#N)cc4)o3)n2-c2ccccc2Cl)nc1
Second: O=C(N1CCCCC1c1ccccc1)n1cc(-c2ccc(-c3cccc(CO)c3)cc2)nn1 (centres undefined)
The ΔTm of the first is higher: -0.27 °C for the first, -9.96 °C for the second.

Going from `CS(=O)(=O)c1ccc(Oc2cc(F)cc(C#N)c2)c2c1C(O)C(F)C2` (centres undefined) to `CC1C(C#N)=C(N)OC2=C1C(=O)CC(c1cccc3ccccc13)C2` (centres undefined), the ΔTm falls from 0.54 °C to -2.01 °C.

Going from `NS(=O)(=O)c1cc(-c2nnn[nH]2)c(NCc2cccs2)cc1Cl` to `Cc1cccc(N/N=C(\C(=O)c2cccs2)C(=O)C(F)(F)F)c1`, the ΔTm falls from 0.84 °C to 0.19 °C.

First: CCn1nc(C2CC2)cc1Nc1nc(C(=O)NC)nc2[nH]c3cc(-c4c(C)noc4C)c(OC)cc3c12
Second: CCOC(=O)Oc1c(OC)cc(C(=O)O[C@H]2C[C@H]3CN4CCc5c([nH]c6cc(OC)ccc56)[C@@H]4C[C@H]3[C@@H](C(=O)OC)[C@@H]2OC)cc1OC
The ΔTm of the first is higher: 0.23 °C for the first, -0.02 °C for the second.

Compared with `COCCOCCn1nc2c(c1C)-c1c(Cl)ccc3c1c(C)c(C(=O)O)n3CCCOc1cc(cc3c(F)c(Cl)ccc13)CCc1cc(nn1C)CSC2`, `CCC(=O)N1CCOc2c(cc(-c3cc(OC)cc(OC)c3)cc2C(=O)N[C@H]2CCCN(C)C2)C1` is higher in ΔTm: -1.31 °C for the first, 0.1 °C for the second.

First: CN(CC[C@@H](Oc1ccc(-c2ccccc2)cc1)c1ccc(F)cc1)CC(=O)O
Second: CN(CCC(Oc1ccc(-c2ccccc2)cc1)c1ccc(F)cc1)CC(=O)O (centres undefined)
The ΔTm of the first is lower: 0.32 °C for the first, 0.42 °C for the second.

First: Cc1ccsc1C(=CCCN1CCC[C@@H](C(=O)O)C1)c1sccc1C
Second: O=C(NCCCOc1ccc2[nH]c(=O)ccc2c1)N(C1CC1)[C@@H]1CCCC[C@H]1O
The ΔTm of the first is higher: 0.16 °C for the first, 0.1 °C for the second.

First: O=C1Nc2ccccc2C2(CCN(CC(Cc3ccccc3)Nc3nc4ccc(F)cc4s3)CC2)N1 (centres undefined)
Second: CNCC[C@@H](Oc1ccccc1C)c1ccccc1
The ΔTm of the first is lower: -0.14 °C for the first, 0.18 °C for the second.

Compared with `C[C@]1(c2nc3c(C(N)=O)cccc3[nH]2)CCCN1`, `C[C@H](NC(=O)c1cn(C2(C#N)CC2)cn1)C(=O)Nc1nc(-c2cccc(-c3ccn(C)n3)c2)cs1` is lower in ΔTm: -0.01 °C for the first, -0.23 °C for the second.

Compared with `CCN(CC)CCCC[C@H](NC(=O)[C@H](CC(C)C)NC(=O)[C@H](C)NC(=O)[C@H](Cc1ccccc1)NC(=O)c1ccc(C(C)(C)C)cc1)C(=O)N[C@@H](CO)C(=O)OC` ({Benzoyl(4-tBu)}-FAL[Lys(Et2)]S-OMe), `CC(=O)N[C@@H](Cc1ccccc1)C(=O)N[C@@H](CC(C)C)C(=O)N[C@H](C(=O)N[C@@H](CC(=O)O)C(=O)CCl)[C@@H](C)O` (Ac-FLTD-CH2Cl) is lower in ΔTm: 0.31 °C for the first, -0.16 °C for the second.

Compared with `COC(=O)CC[C@H](NC(=O)[C@H](C)NC(=O)OCc1ccccc1)C(=O)N[C@H](C(=O)N[C@@H](CC(=O)OC)C(=O)CF)C(C)C` (Cbz-AE(OMe)VD(OMe)-CH2F), `CCN(C(=O)c1cc(F)ccc1Oc1cncnc1N1CC2(CCN(C[C@H]3CC[C@H](NS(=O)(=O)CC)CC3)CC2)C1)C(C)C` is higher in ΔTm: -0.86 °C for the first, 0.48 °C for the second.

Going from `CCN(CC)c1ccc(C2=NNC(=O)C[C@H]2C)cc1[N+](=O)[O-]` to `N#Cc1ccc(-c2c3n(c4cccnc24)CCN(C2CC2)C3=O)cc1F`, the ΔTm rises from -0.11 °C to 0.04 °C.

Going from `CC1(C)Cn2nc(-c3ccc(F)cn3)c(-c3ccnc4[nH]ncc34)c2CO1` to `CCCCCCNC(=O)n1cc(F)c(=O)[nH]c1=O`, the ΔTm rises from -0.48 °C to 0.03 °C.

In the case of `CCCCCCCCCCCCC/C=C/[C@@H](O)[C@H](CO)NC(=O)CCl`, the ΔTm is reported as 1.33 °C.
